Assay [1] is described as follows: qHTS assay to identify small molecule antagonists of the androgen receptor (AR) signaling pathway using the MDA cell line in the presence of 0.5 nM R1881 - cell viability counter screen (AID 1259242). Further: nearly all actives have a fitted effect of over 45% in size. In outline:
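Live-cell protease fluorescence, CellTiter-Fluor, 30 min at 37C. Cells: MDA-kb2, 3,000/well, preincubated 5 hr. Compounds plus 0.5 nM R1881 final, 16 hr, 37C, 0% CO2.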

In assay [2] the target is Androgen receptor (Homo sapiens) (UniProt P10275). The assay is described as follows: qHTS assay to identify small molecule antagonists of the androgen receptor (AR) signaling pathway using the MDA cell line in the presence of 0.5 nM R1881 (AID 1259243). Further: nearly all actives have a fitted effect of over 50% in size. Further: potency means the concentration at half of the fitted maximal effect. The procedure, abridged:
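MDA-kb2, MMTV-luc (AR/GR elements); 3,000 cells/well; cpd + 0.5 nM R1881 final; 16 hr 37C, 0% CO2; ONE-Glo 30 min RT; luminescence.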
For orientation: Quantitative high-throughput screening tests each substance at several concentrations.

For assay [3], the target named is Estrogen receptor (Homo sapiens) (UniProt P03372). The assay is described as follows: qHTS assay to identify small molecule antagonists of the estrogen receptor alpha (ER-alpha) signaling pathway using the BG1 cell line in the presence of 0.1 nM 17-beta-estradiol (AID 1259244). Further: nearly all actives have a fitted effect of over 50% in size. Further: potency means the concentration at half of the fitted maximal effect. The procedure, abridged: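 Luminescence after ONE-Glo (30 min, room temperature) measured ERE-luciferase activity in VM7Luc4E2 cells treated 22 h with compound and 0.1 nM final 17beta-estradiol as stimulator.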
Chain of Estrogen receptor (Homo sapiens) (P03372 whole entry, looked up): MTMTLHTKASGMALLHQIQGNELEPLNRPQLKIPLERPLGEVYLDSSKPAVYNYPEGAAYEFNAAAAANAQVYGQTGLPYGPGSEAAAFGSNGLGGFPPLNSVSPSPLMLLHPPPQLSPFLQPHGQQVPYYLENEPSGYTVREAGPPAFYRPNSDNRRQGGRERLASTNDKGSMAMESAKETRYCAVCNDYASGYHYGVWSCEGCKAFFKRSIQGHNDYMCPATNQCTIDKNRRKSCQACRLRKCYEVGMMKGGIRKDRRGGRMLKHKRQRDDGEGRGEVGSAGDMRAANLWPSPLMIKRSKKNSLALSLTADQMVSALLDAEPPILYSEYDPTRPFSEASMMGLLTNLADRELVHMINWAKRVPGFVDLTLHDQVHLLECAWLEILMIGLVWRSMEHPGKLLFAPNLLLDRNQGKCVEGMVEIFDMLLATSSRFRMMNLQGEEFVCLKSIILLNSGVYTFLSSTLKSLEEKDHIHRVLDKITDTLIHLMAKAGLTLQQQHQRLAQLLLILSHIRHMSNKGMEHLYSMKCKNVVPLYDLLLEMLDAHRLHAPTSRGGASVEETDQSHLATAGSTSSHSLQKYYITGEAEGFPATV

Assay [4] can be described thus: qHTS assay to identify small molecule HDAC inhibitors (AID 1259364).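 Further: wild-type HCT-116 cells with endogenous class I/II HDAC activity; top concentration of the series differs between compounds; nearly all actives have a fitted effect of over 45% in size.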 The procedure, abridged:
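HCT-116 (wild type), 1,500 cells/well, overnight; compound 2 hr 37C 5% CO2; HDAC-Glo I/II reagent 30 min RT; luminescence readout.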

The nature of assay [5]: qHTS assay to identify small molecule HDAC inhibitors - cell viability counter screen (AID 1259365). Further: series mostly up to about 92 µM; nearly all actives have a fitted effect of over 50% in size. The procedure, abridged:
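HCT-116 wild-type, overnight attachment; 2hr drug exposure, 37C; CellTiter-Glo luminescent ATP readout after 30min RT.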

Assay [6] in a line: qHTS assay to identify small molecule agonists of the sonic hedgehog signaling (Shh) pathway - cell viability counter screen (AID 1259366). Further: nearly all actives have a fitted effect of over 50% in size. In outline: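 Compounds in DMSO were pin-transferred onto 3T3 Gli1-Luc cells that had settled 4hr; plates then stood 24hr at 37C and 5% CO2. One hour before the end, CellTiter-Fluor was added and fluorescence recorded.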
The nature of assay [7]: qHTS assay to identify small molecule antagonists of the sonic hedgehog signaling (Shh) pathway - cell viability counter screen (AID 1259367). Further: nearly all actives have a fitted effect of over 55% in size. The procedure, abridged:
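Viability was read by CellTiter-Fluor fluorescence in the same wells, reagent added 23 hr into compound treatment and incubated 1 hr at 37C. The 3T3 Gli1-Luc reporter cells (2,000/well) received conditioned medium after compound and ran 24 hr.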

Assay [8] in a line: qHTS assay to identify small molecule agonists of the sonic hedgehog signaling (Shh) pathway (AID 1259368; calls by dose curve;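 further: NIH/3T3-derived 3T3Gli1-Luc cells carrying a stable Gli1-driven firefly luciferase reporter; series mostly up to about 92 µM; nearly all actives have a fitted effect of over 15% in size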). The procedure, abridged:
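Read-out: firefly luciferase luminescence from a Gli1 response element reporter stably integrated in NIH/3T3-derived 3T3Gli1-Luc cells, measured 30 min at room temperature after reagent addition. Compound exposure lasted 24 hr at 37 C, 5% CO2.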

Assay [9] in a line: qHTS assay to identify small molecule antagonists of the sonic hedgehog signaling (Shh) pathway (AID 1259369; calls by dose curve; further: nearly all actives have a fitted effect of over 45% in size; further: potency means the concentration at half of the fitted maximal effect). The procedure, abridged: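 Luminescence readout: firefly Luc under Gli1 response element in 3T3Gli1-Luc cells (NIH/3T3 clone). Antagonist mode, stimulation by conditioned medium; compound exposure 24hr at 37 C, 5% CO2.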
Assay [10] can be described thus: qHTS assay to identify small molecule agonists of the androgen receptor (AR) signaling pathway in the presence of an antagonist - cell viability counter screen (AID 1259379).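 Further: MDA-kb2 human breast cancer cells carrying an MMTV luciferase reporter; series mostly up to about 92 µM; nearly all actives have a fitted effect of over 25% in size.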 The procedure, abridged:
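Viability counter screen: CellTiter-Fluor fluorescence, measured in the same wells as the luciferase read-out. MDA-kb2 cells, 3,000/well, with nilutamide at 3.0uM final and compounds at 15 concentrations, 16 hr at 37C, 0% CO2.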

The nature of assay [11]: qHTS assay to identify small molecule agonists of the estrogen receptor beta (ER-beta) signaling pathway - cell viability counter screen (AID 1259380). Further: nearly all actives have a fitted effect of over 30% in size. Further: potency means the concentration at half of the fitted maximal effect. The procedure, abridged:
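Luminescence read-out (CellTiter-Glo, 30 min, room temp) taken in the same wells as the beta-lactamase reporter assay; ER-beta-UAS-bla HEK293T cells exposed to DMSO-dissolved compounds for 16 hr at 37C in 2% charcoal-stripped FBS medium.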

Assay [12] deals with Androgen receptor (Homo sapiens) (UniProt P10275). The assay is described as follows: qHTS assay to identify small molecule agonists of the androgen receptor (AR) signaling pathway in the presence of an antagonist (AID 1259381; calls by dose curve; further: nearly all actives have a fitted effect of over 15% in size). In outline: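 Luciferase read-out (ONE-Glo, 30min room temperature) in MDA-kb2 MMTV-reporter cells; agonist mode run in presence of AR antagonist nilutamide, 3.0uM final. Compounds tested as 15-point series, 16hr exposure at 37C, 0% CO2.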
Chain of Androgen receptor (Homo sapiens) (P10275 whole entry, looked up): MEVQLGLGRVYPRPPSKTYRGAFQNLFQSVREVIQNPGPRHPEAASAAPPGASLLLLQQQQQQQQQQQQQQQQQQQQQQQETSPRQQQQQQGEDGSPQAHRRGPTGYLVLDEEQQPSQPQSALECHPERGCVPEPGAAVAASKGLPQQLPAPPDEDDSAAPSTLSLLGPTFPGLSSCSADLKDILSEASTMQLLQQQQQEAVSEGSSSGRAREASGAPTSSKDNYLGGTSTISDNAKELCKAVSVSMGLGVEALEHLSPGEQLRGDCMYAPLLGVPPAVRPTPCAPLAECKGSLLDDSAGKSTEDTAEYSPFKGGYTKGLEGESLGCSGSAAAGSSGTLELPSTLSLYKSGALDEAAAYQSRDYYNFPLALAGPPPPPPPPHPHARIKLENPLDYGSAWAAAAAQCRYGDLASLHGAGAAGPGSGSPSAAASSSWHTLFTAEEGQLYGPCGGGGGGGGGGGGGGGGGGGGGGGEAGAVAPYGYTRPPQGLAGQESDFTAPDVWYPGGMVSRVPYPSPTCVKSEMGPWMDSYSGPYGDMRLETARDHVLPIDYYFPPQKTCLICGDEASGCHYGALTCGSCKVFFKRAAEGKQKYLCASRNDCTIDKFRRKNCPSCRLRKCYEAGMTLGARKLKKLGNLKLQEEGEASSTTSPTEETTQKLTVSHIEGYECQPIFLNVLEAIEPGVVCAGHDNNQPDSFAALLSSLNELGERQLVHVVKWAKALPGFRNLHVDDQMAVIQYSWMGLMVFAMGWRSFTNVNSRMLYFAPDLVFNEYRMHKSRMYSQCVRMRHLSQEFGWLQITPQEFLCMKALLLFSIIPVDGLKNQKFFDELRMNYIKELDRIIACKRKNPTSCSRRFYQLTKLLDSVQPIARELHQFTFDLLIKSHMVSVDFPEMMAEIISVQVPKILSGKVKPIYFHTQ

The nature of assay [13]: qHTS assay to identify small molecule antagonists of the estrogen receptor beta (ER-beta) signaling pathway - cell viability counter screen (AID 1259382).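 Further: HEK293T cells carrying ER-beta-UAS-bla reporter stimulated with estradiol; series mostly up to about 92 µM; nearly all actives have a fitted effect of over 55% in size.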 In outline: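 Luminescent ATP read-out (CellTiter-Glo, 30 min, RT) taken in the same wells as the bla reporter assay. HEK293T ER-beta-UAS-bla cells in 2% charcoal-stripped FBS were exposed to compounds with 1nM E2 for 16 hr at 37C.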

Assay [14] deals with Estrogen receptor (Homo sapiens) (UniProt P03372). As to the kind of experiment: qHTS assay to identify small molecule agonists of the estrogen receptor alpha (ER-alpha) signaling pathway in the presence of an antagonist (AID 1259383; calls by dose curve; further: top concentration of the series differs between compounds; nearly all actives have a fitted effect of over 15% in size). In outline:
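Luciferase luminescence (ONE-Glo, 30min at room temperature) measured in VM7Luc4E2 cells after 22hr compound exposure at 15 concentrations, with 10.0nM ICI-182,780 final present; cells express endogenous ER-alpha and carry four EREs upstream of luciferase.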

Assay [15] can be described thus: qHTS assay to identify small molecule agonists or antagonists of the thyroid stimulating hormone receptor (TSHR) signaling pathway - wild type cell line counter screen (AID 1259384; calls by dose curve). In outline:
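Counter screen in untransfected Hek293: compounds (15-point titration, triplicate) plus phosphodiesterase inhibitor Ro20-1724 added after 18 h plating; 30 min RT. Intracellular cAMP via competitive d2/cryptate immunoassay, 1 h incubation.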

Assay [16] deals with Thyrotropin receptor (Homo sapiens) (UniProt P16473). As to the kind of experiment: qHTS assay to identify small molecule antagonists of the thyroid stimulating hormone receptor (TSHR) signaling pathway (AID 1259385; calls by dose curve; further: nearly all actives have a fitted effect of over 20% in size). In outline:
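Antagonist mode: compound-treated TSHR-expressing HEK293 cells were stimulated with 1.5 ng/mL TSH (final) in presence of Ro20-1724 for 30 min at RT. HTRF cAMP detection after 1 h; each compound tested at 15 concentrations, triplicate.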

A short description of assay [17]: qHTS assay to identify small molecule agonists of the estrogen receptor alpha (ER-alpha) signaling pathway in the presence of an antagonist - cell viability counter screen (AID 1259386).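 Further: series mostly up to about 92 µM; cells exposed to compounds for 22 h at 37 °C before the viability read; nearly all actives have a fitted effect of over 30% in size.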 The procedure, abridged:
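Read-out: CellTiter-Fluor fluorescence after 1hr reagent incubation, measured in the same wells as the luciferase readout. VM7Luc4E2 cells were exposed to 15 compound concentrations with 10.0nM ICI-182,780 for 22hr at 37C.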

Assay [18] addresses Estrogen receptor beta (Homo sapiens) (UniProt Q92731). As to the kind of experiment: qHTS assay to identify small molecule antagonists of the estrogen receptor beta (ER-beta) signaling pathway (AID 1259378; active means well fitted inhibition curve with a large enough effect in the signal ratio in the repeat runs, not every such curve was filed as active; the % refers to the signal ratio; further: potency means the concentration at half of the fitted maximal effect). In outline: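 Antagonist mode: compounds added to beta-lactamase reporter HEK293T ER-beta-UAS cells stimulated with E2 (1nM final), 16 hr at 37C. LiveBLAzer B/G FRET substrate, 2 hours room temperature, fluorescence read-out.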

For assay [19] the target is unchanged. As to the kind of experiment: qHTS assay to identify small molecule agonists of the estrogen receptor beta (ER-beta) signaling pathway (AID 1259377; active means well fitted activation curve with a large enough effect in the signal ratio in the repeat runs, not every such curve was filed as active; the % refers to the signal ratio). The procedure, abridged:
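qHTS in ER-beta-UAS-bla HEK293T cells: 6 hr settling, then 16 hr compound at 37C, then LiveBLAzer substrate 2 h at RT before fluorescence reading.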

A number with no mark means an inactive call. Results filed as inconclusive are left out. Activity calls are given as the source filed them. Unless noted, the call rests on the fitted dose curve; in most records, active means well fitted curve in the direction sought with a large enough effect in the repeat runs; inconclusive means weak or mixed curves; inactive means no such curve, though single readings can be large; an effect the other way counts as inactive or inconclusive.

The record followed here is PubChem BioAssay (Tox21).

Chain of Estrogen receptor beta (Homo sapiens) (Q92731 whole entry, looked up): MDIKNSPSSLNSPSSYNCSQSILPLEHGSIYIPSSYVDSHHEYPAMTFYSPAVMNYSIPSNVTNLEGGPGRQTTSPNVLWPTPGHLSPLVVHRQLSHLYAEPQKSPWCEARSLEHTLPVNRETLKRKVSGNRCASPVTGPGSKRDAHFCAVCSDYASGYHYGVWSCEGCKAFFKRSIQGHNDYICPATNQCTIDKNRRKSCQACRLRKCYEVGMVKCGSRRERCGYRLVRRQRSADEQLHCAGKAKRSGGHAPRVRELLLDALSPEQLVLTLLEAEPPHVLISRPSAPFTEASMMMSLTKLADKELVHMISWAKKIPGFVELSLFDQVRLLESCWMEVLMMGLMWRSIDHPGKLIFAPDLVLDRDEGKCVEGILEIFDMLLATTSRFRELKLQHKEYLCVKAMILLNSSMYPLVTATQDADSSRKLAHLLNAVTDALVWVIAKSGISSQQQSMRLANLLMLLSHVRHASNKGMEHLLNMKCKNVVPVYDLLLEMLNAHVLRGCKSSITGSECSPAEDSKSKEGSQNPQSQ
Chain of Thyrotropin receptor (Homo sapiens) (P16473 whole entry, looked up): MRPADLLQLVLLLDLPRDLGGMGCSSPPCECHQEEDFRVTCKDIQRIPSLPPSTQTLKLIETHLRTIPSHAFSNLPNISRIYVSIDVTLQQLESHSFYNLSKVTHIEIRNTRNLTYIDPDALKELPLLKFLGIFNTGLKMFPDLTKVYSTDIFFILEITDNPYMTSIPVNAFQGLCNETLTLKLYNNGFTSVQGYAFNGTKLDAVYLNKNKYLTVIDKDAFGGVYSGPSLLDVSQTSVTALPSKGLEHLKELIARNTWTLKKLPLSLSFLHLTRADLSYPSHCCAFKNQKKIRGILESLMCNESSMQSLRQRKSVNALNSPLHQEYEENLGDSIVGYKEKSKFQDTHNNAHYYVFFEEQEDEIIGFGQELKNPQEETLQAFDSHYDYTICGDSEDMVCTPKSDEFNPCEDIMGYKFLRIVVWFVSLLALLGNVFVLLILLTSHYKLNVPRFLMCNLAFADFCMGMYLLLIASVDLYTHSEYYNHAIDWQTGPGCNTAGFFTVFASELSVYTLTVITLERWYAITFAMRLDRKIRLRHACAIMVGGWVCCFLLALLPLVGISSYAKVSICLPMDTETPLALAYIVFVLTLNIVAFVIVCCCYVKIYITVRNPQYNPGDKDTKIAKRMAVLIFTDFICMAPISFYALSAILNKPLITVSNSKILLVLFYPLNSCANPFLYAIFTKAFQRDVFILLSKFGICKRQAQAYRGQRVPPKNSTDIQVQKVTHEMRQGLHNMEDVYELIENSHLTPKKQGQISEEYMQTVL

As to `CO[Si](CCC1CCC2OC2C1)(OC)OC` (centres undefined), the Potency entry in assay [1], in assay [2], in [3], in [4], in assay [5] and in assay [6] was “inactive” in each case. In addition, the Potency entry in [7], in assay [8], in assay [9], in [10], in assay [11] and in assay [12] was “inactive” in each case. The Potency entry in [13], in assay [14], in assay [16] and in [17] was “inactive” each time. Also, the outcome in assay [15] was inactive.
`Oc1ccc(-c2ccccc2)c(Cl)c1`: the Potency result in assay [1], in [3], in assay [4], in assay [5], in assay [8] and in assay [9] was “inactive” in each case. Moreover, the Potency entry in assay [10], in [13], in assay [14], in [16] and in [17] was “inactive” throughout. For the same compound, the Potency in [2] was 1.93 µM (active); in assay [18] it was 21.7 µM (active); in assay [11] it was 27.3 µM (active). The outcome in assay [15] was inactive.
Consider `CC(C)CCOCCC(C)C`, for which the Potency entry in assay [1], in [2], in assay [3], in assay [4], in [5] and in [6] was “inactive” each time. Also, the Potency result in [8], in assay [9], in [19], in assay [18], in [10] and in assay [11] was “inactive” throughout. Moreover, the Potency entry in assay [12], in [13], in assay [14] and in assay [16] was “inactive” in each case. The result in [15] was inactive.
As for `CCCCCCCCC(C)=O`, the Potency result in assay [1], in [2], in assay [3], in assay [4], in assay [5] and in [6] was “inactive” throughout. For the same compound, the Potency entry in assay [7], in [8], in [9], in assay [10], in assay [11] and in assay [13] was “inactive” each time. The Potency result in assay [14], in assay [16] and in assay [17] was “inactive” in each case. For the same compound, the result in assay [15] was inactive.
In the case of `OCCCc1cccnc1`, the Potency result in assay [1], in [2], in [3], in [4], in assay [5] and in assay [6] was “inactive” throughout. The Potency entry in [7], in [8], in assay [9], in [10], in assay [11] and in assay [13] was “inactive” in each case. Besides, the Potency result in assay [16] and in assay [17] was “inactive” throughout. In assay [15], the compound was classed as inactive.
Take `OCCCS`: the Potency result in [1], in assay [2], in [3], in [4], in assay [5] and in assay [6] was “inactive” throughout. Further, the Potency entry in assay [8], in [9], in [18], in [10], in assay [11] and in [12] was “inactive” each time. The Potency result in assay [13], in assay [14], in assay [16] and in assay [17] was “inactive” in each case. Besides, in assay [15], the call was inactive.
Take `NC(=O)c1nc(-c2cccc(-c3cc(F)ccc3OCC(F)(F)C(F)(F)F)c2)n[nH]1`: the Potency result in assay [1], in assay [4], in assay [5], in assay [8], in [10] and in assay [12] was “inactive” throughout. Also, in assay [14], the Potency entry was “inactive”. In addition, the Potency is 54.5 µM (active) in assay [2], 54.5 µM (active) in [3], 3.06 µM (active) in [9] and 61.1 µM (active) in assay [11]. Further, the call in [15] was inactive.
Turning to `CCO[Si](C)(C)OCC`, the Potency entry in [1], in assay [2], in assay [3], in assay [4], in [5] and in assay [6] was “inactive” each time. Besides, the Potency result in [8], in assay [9], in [10], in assay [11], in assay [13] and in assay [14] was “inactive” each time. The Potency entry in assay [16] and in [17] was “inactive” each time. Moreover, the outcome in [15] was inactive.
